According to the supplement of paper PMC13380429:

Columns and labels:
[1] = test system: Vero E6 infected with SARS-CoV-2; assay: morphology score (similarity to uninfected cells); higher = more like uninfected cells; conditions: 24 h
[2] = test system: Vero E6 infected with SARS-CoV-2; assay: SARS-CoV-2 infection rate relative to infected DMSO; higher = more infection, active = 60 or less; conditions: 24 h

Structure (SMILES)	morphology score [1]	SARS-CoV-2 infection rate [2]
O=C(O)CCNc1cc(N2CCc3ccccc3CC2)nc(-c2cccnc2)n1 (10 µM)	0.165	108% (inactive)
O=C(O)c1ccc2c(c1)C(=O)N(c1cccc(Oc3ccc([N+](=O)[O-])cc3)c1)C2=O (10 µM)	0.173	99.5% (inactive)
CNC(=O)[C@@H](Cc1ccccc1)N(C)C(=O)[C@@H](Cc1ccc2ccccc2c1)N(C)C(=O)/C=C/CC(C)(C)N [tabimorelin] (10 µM)	-0.00047	112% (inactive)
C[C@H]1[C@@H](O)O[C@@H]2O[C@@]3(C)CC[C@H]4[C@H](C)CC[C@@H]1[C@@]24OO3 (10 µM)	0.225	84% (inactive)
Cc1ccc(S(=O)(=O)Cc2nc(-c3ccc(C(=O)NCc4cccnc4)cc3)oc2C)cc1 (0.833333 µM)	-0.146	93% (inactive)
O=C1c2c(O)cc(O)cc2O[C@H](c2cc(O)c(O)c(O)c2)[C@H]1O [dihydromyricetin] (10 µM)	-0.0984	108% (inactive)
CCCCCCCC/C=C\CCCCCCCC(N)=O [oleamide] (10 µM)	0.242	94.5% (inactive)
CCC(Cc1c(I)cc(I)c(N)c1I)C(=O)O (configuration not stated) [iopanic-acid] (10 µM)	-0.136	116% (inactive)
Cc1cc(NS(=O)(=O)c2ccc(N)cc2)no1 [sulfamethoxazole] (10 µM)	0.128	94.5% (inactive)
O=C1NC(c2ccccc2)(c2ccccc2)C(=O)N1COP(=O)(O)O [fosphenytoin] (10 µM)	-0.197	123% (inactive)
CNCCCN1c2ccccc2CCc2ccccc21 [desipramine] (10 µM)	0.212	81% (inactive)
O=C1NC(=O)[C@@H](c2cn3c4c(cccc24)CCC3)[C@@H]1c1c[nH]c2ccccc12 [tivantinib] (10 µM)	-0.141	107% (inactive)
C(#CCN1CCCC1)CN1CCCC1 [tremorine] (10 µM)	0.107	96% (inactive)
C/C=C(/C(=C/C)c1ccc(O)cc1)c1ccc(O)cc1 [dienestrol] (10 µM)	-0.0419	96% (inactive)
Fc1ccc(-c2c3cccc(C(F)(F)F)c3nn2Cc2ccc(F)cc2Cl)cc1 (10 µM)	0.289	95.5% (inactive)
Cc1cc(NC(=O)Nc2ccc(N(C)C)cc2)c2cc(F)cc(F)c2n1 (10 µM)	0.204	99% (inactive)
Nc1ncnc2c1ncn2[C@@H]1O[C@H](COP(=O)(O)OP(=O)(O)OP(=O)(O)OP(=O)(O)OC[C@H]2O[C@@H](n3cnc4c(N)ncnc43)[C@H](O)[C@@H]2O)[C@@H](O)[C@H]1O [diadenosine-tetraphosphate] (10 µM)	0.0713	108% (inactive)
CC1Sc2c(C(=O)O)c(=O)c3cc(F)c(N4CCNCC4)cc3n21 (configuration not stated) [ulifloxacin] (10 µM)	-0.0402	106% (inactive)
Nc1ncnc2c1C(=O)N(c1ccc([C@H]3CC[C@H](CC(=O)O)CC3)cc1)CCO2 (10 µM)	0.118	92.5% (inactive)
Cc1cccc(Nc2nc(-c3ccncc3)cs2)c1 (0.833333 µM)	0.455	61% (inactive)
CNC[C@H](O)c1cccc(O)c1 [phenylephrine] (10 µM)	-0.0115	110% (inactive)

Structure (SMILES)	morphology score [1]	SARS-CoV-2 infection rate [2]
COc1cc(C(=O)NS(=O)(=O)c2ccccc2C)ccc1Cc1cn(C)c2ccc(NC(=O)OC3CCCC3)cc12 [zafirlukast] (10 µM)	0.282	105% (inactive)
CC(C)(C)NCC(O)COc1cccc2c1CCC(=O)N2 (configuration not stated) [carteolol] (10 µM)	0.111	96.5% (inactive)
Cc1ccccc1CN1C(=O)C2=C(CCN(Cc3ccccc3)C2)N2CCN=C12 (0.833333 µM)	-0.16	82% (inactive)
NS(=O)(=O)NCCNc1nonc1/C(=N/O)Nc1ccc(F)c(Br)c1 (10 µM)	0.162	112% (inactive)
O=c1cc(N2CCOCC2)oc2c1ccc1ccccc12 (10 µM)	0.258	110% (inactive)
Cc1cc(N2CCOCC2)ccc1Nc1nc(NC2CCCCC2)c2nc[nH]c2n1 (10 µM)	-0.0587	90.5% (inactive)
OB1OCc2cc(F)ccc21 [tavaborole] (10 µM)	0.00492	108% (inactive)
c1cn2cc(-c3ccc4cn[nH]c4c3)nc(Nc3ccc(N4CCOCC4)cc3)c2n1 (10 µM)	0.194	104% (inactive)
O=S1(=O)c2cccc3cccc(c23)N1CCCN1CCN(c2ccc(F)cc2)CC1 [fananserin] (10 µM)	-0.0356	108% (inactive)
Nc1nc(N)c2nc(-c3cccc(O)c3)cnc2n1 (10 µM)	0.242	101% (inactive)
COc1ccc2[nH]c(C(=O)c3ccccc3)cc2c1 (0.833333 µM)	-0.112	110% (inactive)
O=C(O)CN1C(=O)c2cccc3cccc(c23)C1=O [alrestatin] (10 µM)	0.0519	106% (inactive)
CCCCNc1ccc(C(=O)OCCN(C)C)cc1 [tetracaine] (10 µM)	-0.144	116% (inactive)
CCCCCCCCCCCCCC(=O)OC(C)C [isopropyl-myristate] (10 µM)	0.235	95.5% (inactive)
CCOCOC[C@H](C[C@H](C)C(=O)NO)NC(=O)c1ccc(Oc2ccccc2)cc1 (10 µM)	0.131	98.5% (inactive)
Cc1cc(CCCOc2c(C)cc(-c3noc(C(F)(F)F)n3)cc2C)on1 [pleconaril] (10 µM)	-0.0431	108% (inactive)
NC(=O)NO [hydroxyurea] (10 µM)	0.223	100% (inactive)
C/C(=C\C(N)C(=O)O)CP(=O)(O)O (configuration not stated) (10 µM)	0.064	110% (inactive)
C=CCc1cc(OC)c(O)c(C(=O)NCCO)c1 [alibendol] (10 µM)	0.101	118% (inactive)
c1ccc(CNc2ncnc3[nH]cnc23)cc1 [6-benzylaminopurine] (10 µM)	0.186	99% (inactive)
CCOC(=O)c1c(O)nc2cccc3c2c1-c1ccccc1C3=O (10 µM)	-0.157	117% (inactive)

Structure (SMILES)	morphology score [1]	SARS-CoV-2 infection rate [2]
CCOC(=O)Nc1cc(-c2ccc(C)c(NS(C)(=O)=O)c2)nn2c(C)nnc12 [bromosporine] (10 µM)	-0.021	111% (inactive)
CC1(N)CCN(c2cnc(-c3cccc(Cl)c3Cl)c(N)n2)CC1 (0.833333 µM)	0.0281	112% (inactive)
CC(C)(O)CC(=O)O [beta-hydroxy-beta-methylbutyrate] (10 µM)	0.0168	105% (inactive)
NC(=O)C1=CN([C@@H]2O[C@H](COP(=O)(O)OP(=O)(O)OC[C@H]3O[C@@H](n4cnc5c(N)ncnc54)[C@H](OP(=O)(O)O)[C@@H]3O)[C@@H](O)[C@H]2O)C=CC1 (10 µM)	-0.0816	106% (inactive)
COc1c(C)c(C(=O)c2ccc(N)c(C(=O)O)c2)n2ccccc12 (10 µM)	0.0882	105% (inactive)
CC(C)=CCC[C@](C)(O[C@@H]1O[C@H](CO)[C@@H](O)[C@H](O)[C@H]1O)[C@H]1CC[C@]2(C)[C@@H]1[C@H](O)C[C@@H]1[C@@]3(C)CC[C@H](O)C(C)(C)[C@@H]3CC[C@]12C [ginsenoside-C-K] (10 µM)	0.0257	118% (inactive)
CC[C@H](C)[C@H](N)C1=N[C@H](C(=O)N[C@@H](CC(C)C)C(=O)N[C@H](CCC(=O)[O-])C(=O)N[C@H](C(=O)N[C@H]2CCCCNC(=O)[C@H](CC(N)=O)NC(=O)[C@@H](CC(=O)[O-])NC(=O)[C@H](Cc3cnc[nH]3)NC(=O)[C@@H](Cc3ccccc3)NC(=O)[C@H]([C@@H](C)CC)NC(=O)[C@@H](CCCN)NC2=O)[C@@H](C)CC)CS1.[Zn+2] [bacitracin-zinc] (10 µM)	-0.0221	108% (inactive)
Oc1ccc(Cl)cc1 [parachlorophenol] (10 µM)	0.063	98% (inactive)
NC1=N[C@@](c2cccc(-c3cncnc3)c2)(c2ccnc(C(F)F)c2)c2cccc(F)c21 (10 µM)	0.163	92.5% (inactive)
Cc1c(CC(C)(C)C(=O)O)n(Cc2ccc(Cl)cc2)c2ccc(F)cc12 (10 µM)	-0.214	113% (inactive)
Cc1ccc(S(=O)(=O)NC(=O)NN2CCCCCC2)cc1 [tolazamide] (10 µM)	0.103	100% (inactive)
CCC(=O)NC[C@H](Cc1ccc(OCCc2nc(-c3ccccc3)oc2C)cc1)N/C(C)=C\C(=O)c1ccc(C(F)(F)F)cc1 (10 µM)	-0.0333	110% (inactive)
CC[C@@H](CO)NCCN[C@@H](CC)CO [ethambutol] (10 µM)	-0.117	109% (inactive)
C=CCN1CC[C@]23c4c5ccc(O)c4O[C@H]2/C(=N/NC(=O)c2ccccc2)CC[C@@]3(O)[C@H]1C5 [naloxone-benzoylhydrazone] (10 µM)	0.0722	110% (inactive)
O=P1(NCCCl)OCCCN1CCCl (configuration not stated) [ifosfamide] (10 µM)	0.188	97.5% (inactive)
CC(OC(=O)NCC1(CC(=O)O)CCCCC1)OC(=O)C(C)C (configuration not stated) [gabapentin-enacarbil] (10 µM)	-0.0175	112% (inactive)
O=c1cc(-c2ccc(O)c(O)c2)oc2cc(O)cc(O)c12 [luteolin] (10 µM)	0.167	110% (inactive)
O=C(NCc1ccc(F)cc1)N1CCN2C(=O)OC(c3ccccc3)(c3ccccc3)[C@@H]2C1 (racemic) (10 µM)	0.069	97% (inactive)
CCN(CC)CC1CCCCN1CC(=O)N1c2ccccc2C(=O)Nc2cccnc21 (configuration not stated) [otenzepad] (10 µM)	0.171	94.5% (inactive)
